Data published in PubChem BioAssay.
Where “and” joins values, the source holds several entries; their conditions need not be identical. Equal values may be shown once. Calls of active or inactive are those of the source.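 Rule for the calls: active = thallium flux through the channel raised or lowered by more than 3 SD from vehicle-only wells, actives on both sides; inactive = the rest.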

Each compound was assayed on F380Y/beta4 (assay: BK channel mutant inhibitors and activators – cell-based, U2OS BacMam, thallium flux, beta subunits, selectivity assay, profiling panel (AID 1259406;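 note: initial slope of Thallos dye fluorescence rise after thallium is added; log ratio against the mean of 0.3% DMSO vehicle wells on the same plate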)). Conditions: U2OS BacMam BK variants, at 30 µM.

Compound	log fold change Tl+ flux
O=c1[nH]cc(F)c(=O)[nH]1	-0.0444 (inactive)
CCc1nc(N)nc(N)c1-c1ccc(Cl)cc1	-0.0112 (inactive)
CCc1cccc2c3c([nH]c12)C(CC)(CC(=O)O)OCC3 (stereo not drawn)	-0.00239 (inactive)
Nc1ncn([C@@H]2O[C@H](CO)[C@@H](O)[C@H]2O)c(=O)n1	-0.0152 (inactive)
Cc1ccccc1C(OCCN(C)C)c1ccccc1 (stereo not drawn)	0.102 (inactive) and 0.0432 (inactive)
Cc1ccc(C)c(OCCCC(C)(C)C(=O)O)c1	0.0166 (inactive)
NC(=O)c1cnccn1	0.0145 (inactive)
CCCCCCNC(=O)n1cc(F)c(=O)[nH]c1=O	-0.0261 (inactive)
COC1=CC(=O)C[C@@H](C)[C@]12Oc1c(Cl)c(OC)cc(OC)c1C2=O	-0.0398 (inactive)
Cc1ncc([N+](=O)[O-])n1CC(C)O (stereo not drawn)	0.0424 (inactive)
N[C@@H](C(=O)N[C@@H]1C(=O)N2C(C(=O)O)=C(Cl)CS[C@H]12)c1ccccc1	-0.0331 (inactive)
CO[C@@]1(NC(=O)Cc2cccs2)C(=O)N2C(C(=O)O)=C(COC(N)=O)CS[C@@H]21	-0.02 (inactive)
OCCN1CCN(CCCN2c3ccccc3Sc3ccc(C(F)(F)F)cc32)CC1	0.354 (active)
CN(C)CCOC(c1ccc(Cl)cc1)c1ccccn1 (stereo not drawn)	0.0228 (inactive)
Cc1onc(-c2c(Cl)cccc2Cl)c1C(=O)N[C@@H]1C(=O)N2[C@@H]1SC(C)(C)[C@@H]2C(=O)O	0.00974 (inactive)
COc1cc2nc(N(C)CCCNC(=O)C3CCCO3)nc(N)c2cc1OC (stereo not drawn)	0.00267 (inactive)
NS(=O)(=O)c1cc(C2(O)NC(=O)c3ccccc32)ccc1Cl (stereo not drawn)	-0.0276 (inactive)
CN(C)CCc1c[nH]c2ccc(C[C@H]3COC(=O)N3)cc12	0.0115 (inactive)
Cc1ccc(-c2cc(C(F)(F)F)nn2-c2ccc(S(N)(=O)=O)cc2)cc1	0.0167 (inactive)
CN[C@H]1CC[C@@H](c2ccc(Cl)c(Cl)c2)c2ccccc21	1.13 (active) and 1.04 (active)

Compound	log fold change Tl+ flux
O=S(=O)(O)CCS	0.00454 (inactive)
C/C=C/C(=O)N(CC)c1ccccc1C	-0.00302 (inactive)
COc1ccc(OC)c(C(O)CNC(=O)CN)c1 (stereo not drawn)	0.0115 (inactive)
Cn1cnc([N+](=O)[O-])c1Sc1ncnc2nc[nH]c12	-0.00991 (inactive)
c1ccc2[nH]c(-c3cscn3)nc2c1	0.0538 (inactive)
CCCNCC(O)COc1ccccc1C(=O)CCc1ccccc1 (stereo not drawn)	0.161 (active)
NC(=O)N1c2ccccc2CC(=O)c2ccccc21	-0.0339 (inactive)
Cc1cn([C@H]2C[C@H](N=[N+]=[N-])[C@@H](CO)O2)c(=O)[nH]c1=O	0.0148 (inactive)
CN(CCOc1ccc(CC2SC(=O)NC2=O)cc1)c1ccccn1 (stereo not drawn)	-0.0318 (inactive) and 0.0667 (inactive)
COc1ccccc1OCC(O)COC(N)=O (stereo not drawn)	0.0136 (inactive)
OC(CCN1CCCC1)(c1ccccc1)C1CCCCC1 (stereo not drawn)	0.131 (active)
O=C1C(CCS(=O)c2ccccc2)C(=O)N(c2ccccc2)N1c1ccccc1 (stereo not drawn)	0.0952 (inactive)
COC(=O)Nc1nc2ccc(C(=O)c3ccccc3)cc2[nH]1	-0.0277 (inactive)
CCn1cc(C(=O)O)c(=O)c2cc(F)c(N3CCN(C)CC3)cc21	0.0266 (inactive)
CN1CCCC(n2nc(Cc3ccc(Cl)cc3)c3ccccc3c2=O)CC1 (stereo not drawn)	0.258 (active)
NCc1ccc(S(N)(=O)=O)cc1	-0.0354 (inactive)
Clc1ccc2c(c1)C(N1CCNCC1)=Nc1ccccc1O2	0.0652 (inactive)
CC(C)(C)NCC(O)COc1cccc2c1C[C@H](O)[C@H](O)C2 (stereo partly drawn)	0.0116 (inactive)
NS(=O)(=O)c1cc2c(cc1Cl)NC=NS2(=O)=O	-2.4e-05 (inactive)

These compounds were tested against Calcium-activated potassium channel subunit alpha-1 (Homo sapiens) + Leucine-rich repeat-containing protein 26 (Homo sapiens) (UniProt Q12791+Q2I0M4) in the same assay as above. Conditions: U2OS BacMam BK variants, F380Y/Slo1WT/gamma1, at 30 µM.
Chain of Calcium-activated potassium channel subunit alpha-1 (Homo sapiens) + Leucine-rich repeat-containing protein 26 (Homo sapiens) (Q2I0M4 whole entry, looked up, one chain of several): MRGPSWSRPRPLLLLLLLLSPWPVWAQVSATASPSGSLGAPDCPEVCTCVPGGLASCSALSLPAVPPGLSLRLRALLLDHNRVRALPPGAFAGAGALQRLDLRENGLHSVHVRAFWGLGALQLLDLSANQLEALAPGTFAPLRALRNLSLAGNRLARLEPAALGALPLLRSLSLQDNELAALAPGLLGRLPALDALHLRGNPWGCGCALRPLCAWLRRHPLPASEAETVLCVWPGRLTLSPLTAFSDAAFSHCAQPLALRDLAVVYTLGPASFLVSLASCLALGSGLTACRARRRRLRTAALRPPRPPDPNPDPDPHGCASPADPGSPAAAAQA

Compound	log fold change Tl+ flux
O=c1[nH]cc(F)c(=O)[nH]1	-0.0276 (inactive)
CCc1nc(N)nc(N)c1-c1ccc(Cl)cc1	-0.0172 (inactive)
CCc1cccc2c3c([nH]c12)C(CC)(CC(=O)O)OCC3 (stereo not drawn)	0.00932 (inactive)
Nc1ncn([C@@H]2O[C@H](CO)[C@@H](O)[C@H]2O)c(=O)n1	0.00381 (inactive)
Cc1ccccc1C(OCCN(C)C)c1ccccc1 (stereo not drawn)	-0.00307 (inactive) and 0.0363 (inactive)
Cc1ccc(C)c(OCCCC(C)(C)C(=O)O)c1	0.0687 (inactive)
NC(=O)c1cnccn1	-0.0208 (inactive)
CCCCCCNC(=O)n1cc(F)c(=O)[nH]c1=O	-0.0355 (inactive)
COC1=CC(=O)C[C@@H](C)[C@]12Oc1c(Cl)c(OC)cc(OC)c1C2=O	-0.0624 (inactive)
Cc1ncc([N+](=O)[O-])n1CC(C)O (stereo not drawn)	-0.0293 (inactive)
N[C@@H](C(=O)N[C@@H]1C(=O)N2C(C(=O)O)=C(Cl)CS[C@H]12)c1ccccc1	-0.07 (inactive)
CO[C@@]1(NC(=O)Cc2cccs2)C(=O)N2C(C(=O)O)=C(COC(N)=O)CS[C@@H]21	-0.0176 (inactive)
OCCN1CCN(CCCN2c3ccccc3Sc3ccc(C(F)(F)F)cc32)CC1	0.0357 (inactive)
CN(C)CCOC(c1ccc(Cl)cc1)c1ccccn1 (stereo not drawn)	0.0613 (inactive)
Cc1onc(-c2c(Cl)cccc2Cl)c1C(=O)N[C@@H]1C(=O)N2[C@@H]1SC(C)(C)[C@@H]2C(=O)O	0.0705 (inactive)
COc1cc2nc(N(C)CCCNC(=O)C3CCCO3)nc(N)c2cc1OC (stereo not drawn)	-0.0369 (inactive)
NS(=O)(=O)c1cc(C2(O)NC(=O)c3ccccc32)ccc1Cl (stereo not drawn)	-0.00177 (inactive)
CN(C)CCc1c[nH]c2ccc(C[C@H]3COC(=O)N3)cc12	0.0131 (inactive)
Cc1ccc(-c2cc(C(F)(F)F)nn2-c2ccc(S(N)(=O)=O)cc2)cc1	-0.0327 (inactive)
CN[C@H]1CC[C@@H](c2ccc(Cl)c(Cl)c2)c2ccccc21	0.123 (active) and 0.169 (active)

Compound	log fold change Tl+ flux
O=S(=O)(O)CCS	0.0089 (inactive)
C/C=C/C(=O)N(CC)c1ccccc1C	0.0385 (inactive)
COc1ccc(OC)c(C(O)CNC(=O)CN)c1 (stereo not drawn)	0.0303 (inactive)
Cn1cnc([N+](=O)[O-])c1Sc1ncnc2nc[nH]c12	-4.3e-05 (inactive)
c1ccc2[nH]c(-c3cscn3)nc2c1	0.048 (inactive)
CCCNCC(O)COc1ccccc1C(=O)CCc1ccccc1 (stereo not drawn)	0.00467 (inactive)
NC(=O)N1c2ccccc2CC(=O)c2ccccc21	0.0743 (inactive)
Cc1cn([C@H]2C[C@H](N=[N+]=[N-])[C@@H](CO)O2)c(=O)[nH]c1=O	0.0181 (inactive)
CN(CCOc1ccc(CC2SC(=O)NC2=O)cc1)c1ccccn1 (stereo not drawn)	-0.00356 (inactive) and 0.0332 (inactive)
COc1ccccc1OCC(O)COC(N)=O (stereo not drawn)	0.0335 (inactive)
OC(CCN1CCCC1)(c1ccccc1)C1CCCCC1 (stereo not drawn)	0.011 (inactive)
O=C1C(CCS(=O)c2ccccc2)C(=O)N(c2ccccc2)N1c1ccccc1 (stereo not drawn)	0.000816 (inactive)
COC(=O)Nc1nc2ccc(C(=O)c3ccccc3)cc2[nH]1	0.00509 (inactive)
CCn1cc(C(=O)O)c(=O)c2cc(F)c(N3CCN(C)CC3)cc21	-0.0628 (inactive)
CN1CCCC(n2nc(Cc3ccc(Cl)cc3)c3ccccc3c2=O)CC1 (stereo not drawn)	0.0633 (inactive)
NCc1ccc(S(N)(=O)=O)cc1	0.00552 (inactive)
Clc1ccc2c(c1)C(N1CCNCC1)=Nc1ccccc1O2	-0.0105 (inactive)
CC(C)(C)NCC(O)COc1cccc2c1C[C@H](O)[C@H](O)C2 (stereo partly drawn)	0.00167 (inactive)
NS(=O)(=O)c1cc2c(cc1Cl)NC=NS2(=O)=O	0.00339 (inactive)
